Data reported in the supplement of paper PMC9950053.
Counter-ions that a name gives are not always drawn.

System: Danio rerio larvae (5 dpf)
Assay: habituation (activity change first vs second 5 min of 1-s interval sound, period 17) minus DMSO control (percentage points); higher = larger habituation measure than DMSO larvae
Details: 10 µM; exposure time: 3 h pre-incubation + 3 h imaging
Procedure: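 Wild-type 5 dpf zebrafish larvae (n=48 per drug, 96-well plates, 28.5 °C) were exposed to Tocris FDA-approved library compounds at 10 µM (0.1% DMSO) for 3 h before and 3 h during imaging. Images were taken every 6 s during visual and acoustic stimuli, and larvae were tracked with Z-LaP Tracker. Each measure is the treated-group mean minus the DMSO control mean (n=844), in percentage points. This mapping covers compounds with 5-character plate codes.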

| SMILES | habituation |
| --- | --- |
| COc1ccc(C(CN(C)C)C2(O)CCCCC2)cc1 (stereo unspecified) [Venlafaxine hydrochloride] | -5.52 |
